# Experimental data from the supplement of paper PMC6555819.
# Legend:
# Experiment in all cases: PBM binding z-score (relative to random genomic background probes); higher = stronger binding; sequences stand for … in GC…GCGATTGACAGCGTAGAATGAAGG
# [1] = system: FXR:RXRa (NR concentration 270 nM, RXRa partner concentration 90 nM)
# How it was run: (§1)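 Each nuclear receptor dimer, without ligand, was incubated for 1 h on custom Agilent 4×180K protein-binding microarrays. Binding was detected with antibodies against each partner (one per run), and scanned fluorescence was regression-normalized. The binding z-scores are referenced to random human genomic background probes.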
# [2] = system: LXRa:RXRa (NR concentration 270 nM, RXRa partner concentration 90 nM)
# How it was run: as §1
# [3] = system: LXRa homodimer (NR concentration 270 nM)
# How it was run: as §1
# [4] = system: LXRb:RXRa (NR concentration 270 nM, RXRa partner concentration 90 nM)
# How it was run: as §1
# [5] = system: LXRb homodimer (NR concentration 270 nM)
# How it was run: as §1
# [6] = system: PPARa:RXRa (NR concentration 270 nM, RXRa partner concentration 90 nM)
# How it was run: as §1
# [7] = system: PPARg:RXRa (NR concentration 180 nM, RXRa partner concentration 90 nM)
# How it was run: as §1
# [8] = system: PPARg:RXRa 270nM:90nM, anti-RXR (NR concentration 270 nM, RXRa partner concentration 90 nM)
# How it was run: as §1
# [9] = system: PPARg:RXRa 30nM:10nM, anti-RXR (NR concentration 30 nM, RXRa partner concentration 10 nM)
# How it was run: as §1
# [10] = system: PPARg:RXRa 90nM:30nM, anti-RXR (NR concentration 90 nM, RXRa partner concentration 30 nM)
# How it was run: as §1
# [11] = system: PPARg:RXRa DBDmut IVT, anti-RXR (DBD mutation: RXRa K156A/R161A, NR concentration 270 nM, RXRa partner concentration 90 nM)
# How it was run: as §1
# [12] = system: PPARg:RXRa IVT, anti-PPARg (NR concentration 270 nM, RXRa partner concentration 90 nM)
# How it was run: as §1
# [13] = system: PPARg DBDmut:RXRa IVT, anti-PPARg (DBD mutation: PPARg1 K132A/R137A, NR concentration 270 nM, RXRa partner concentration 90 nM)
# How it was run: as §1
# [14] = system: PPARg DBDmut IVT, anti-PPARg (DBD mutation: PPARg1 K132A/R137A, NR concentration 270 nM)
# How it was run: as §1
# [15] = system: PPARg homodimer (NR concentration 180 nM)
# How it was run: as §1
# [16] = system: PXR:RXRa (NR concentration 270 nM, RXRa partner concentration 90 nM)
# How it was run: as §1
# [17] = system: PXR homodimer (NR concentration 270 nM)
# How it was run: as §1
# [18] = system: RARa:RXR (NR concentration 270 nM, RXRa partner concentration 90 nM)
# How it was run: as §1
# [19] = system: RARa homodimer (NR concentration 270 nM)
# How it was run: as §1
# [20] = system: RARb:RXRa (NR concentration 270 nM, RXRa partner concentration 90 nM)
# How it was run: as §1
Sequence,PBM binding z-score [1],PBM binding z-score [2],PBM binding z-score [3],PBM binding z-score [4],PBM binding z-score [5],PBM binding z-score [6],PBM binding z-score [7],PBM binding z-score [8],PBM binding z-score [9],PBM binding z-score [10],PBM binding z-score [11],PBM binding z-score [12],PBM binding z-score [13],PBM binding z-score [14],PBM binding z-score [15],PBM binding z-score [16],PBM binding z-score [17],PBM binding z-score [18],PBM binding z-score [19],PBM binding z-score [20]
CCGACTGGGGCAGAAGGGTTACCATACCATCCGG,-0.34,-0.358,-0.422,-0.143,-0.958,0.847,1.13,1.14,-0.416,0.389,1.09,1.56,-0.531,-1.22,0.108,-0.0806,-0.804,0.392,-0.582,0.984
CTACCAAGGTGAACAAAGTCGTTGATTACTATTC,0.425,0.395,-0.0192,0.749,-0.488,1.01,0.314,0.548,0.192,0.308,2.31,2.45,0.74,0.992,0.58,0.262,0.0608,0.544,0.222,1.42
CCTATTAGCTGACCATAAGGGCAACCGAAGCTCG,0.524,0.335,0.221,0.0745,0.36,0.273,0.333,-0.0328,-0.243,-0.184,0.163,0.429,-0.689,0.266,1.42,0.183,0.353,0.375,0.765,1.18
CCAGACCGGTGAGAAGGTAACTCAGCCTCGATTA,-0.29,0.0278,0.205,-0.175,-0.35,-0.101,-0.0328,-0.307,-0.601,-0.547,-0.324,-0.727,-1.57,-1.1,0.768,-0.393,-0.18,-0.155,0.901,-0.00175
CCTCGGAGGACAGAAGGTCACAGCTGTCCGCTTT,2.65,3.33,0.899,2.27,-0.713,3.54,0.989,2.62,-0.00709,1.83,0.643,1.32,-1.36,-2.05,2.05,3.33,-0.204,4.13,1.25,3.77
CGAACTGGGTCATCCAGGACAGTGAATACATTGA,3.3,1.9,0.0995,1.9,-0.478,4.92,7.51,5.92,3.5,5.51,7.33,8.01,5.1,4.27,2.15,2.01,0.0976,3.11,0.785,3.21
ATCGAAAGGTAGAAGGTGAGTATACCCACCCGAA,0.00191,0.0493,-0.115,-0.132,0.0948,1.26,1.3,1.72,0.876,1.03,-0.39,0.667,1.35,-0.025,0.231,0.0568,0.241,0.388,0.608,0.615
ATCGAAAGGTCGAAGGTGAGTATCCCCACCCGAA,3.99,3.46,0.139,2.58,0.489,4.42,4.5,4.68,2.04,3.58,0.0448,2.14,0.338,0.675,1.12,2.87,-0.31,3.89,0.365,3.68
CCTATTGGTTGACCATAAGGGCAACCGAAGCTCG,0.484,-0.0111,-0.255,0.153,-0.527,0.421,0.215,0.235,-0.263,-0.214,-1.11,0.135,-0.489,-1.22,0.0166,0.326,-0.293,0.774,-0.166,1.26
AGTCAAAGTTCACTAGGTAGCGTAAGATTCAGCT,5.23,5.4,3.04,2.9,0.743,4.13,6.27,6.17,2.76,5.22,1.37,3.4,0.246,0.621,2.62,4.12,2.83,3.01,1.33,4.68
TCGAGTAGGTTAGTGGGGGCATTCAGCCAACATA,1.28,1.52,0.619,3.73,6.59,2.68,2.05,3.03,1.76,2.53,3.24,4.33,4.17,4.96,1.66,2.68,1.78,1.76,0.673,1.39
TAGCCTAGGTCATGGGCCAGTCTACCACGCGAAC,4.36,3.2,0.0919,2.04,-0.312,4,3.34,3.49,0.699,2.48,1.64,3.21,0.44,0.137,1.7,1.48,-0.884,2.52,-0.257,3.74
CGAACGAGGGCATGAGTTGATACCAAATGCCGAT,0.819,0.53,-0.18,0.374,-0.612,1.57,1.61,1.67,0.555,0.997,2.76,2.32,-0.303,-0.419,0.59,0.723,0.347,0.695,-0.402,2.03
TCGAGTAGGTTAGTCGGGGCATTAAGCCAACATA,-0.0253,-0.0214,-0.347,0.387,-0.774,0.728,0.0278,0.922,1.05,1.18,2.22,1.85,-0.456,0.127,0.173,0.149,-0.182,0.471,-0.436,0.306
